About 79,000 compounds went through this panel and 15% of them were active in at least one assay; those are over-represented in the sample as a whole. The source made the active and inactive calls. Cut-off read from the data, not from the text of the source: active = growth inhibition above about 70%; inactive = the rest.
Columns and labels:
[1] = NCI Yeast Anticancer Drug Screen. Data for the rad50 strain (AID 155);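 note: 0% = growth of vehicle-only cultures of the same strain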; conditions: S. cerevisiae rad50 strain growth inhibition; at 50.0 µM; hits give high values
Outline: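 Compounds were tested on a yeast strain with an engineered DNA damage repair alteration; the reported value is growth inhibition normalised to vehicle treatment.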

[2] = NCI Yeast Anticancer Drug Screen. Data for the mec2-1 strain (AID 157); conditions: S. cerevisiae mec2-1 strain, at 50.0 µM, hits give high values
Outline: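 Yeast mec2-1 mutant treated with compound. Readout: growth inhibition vs vehicle controls.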

[3] = NCI Yeast Anticancer Drug Screen. Data for the sgs1 mgt1 strain (AID 161);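 note: 0% = growth of cultures given vehicle only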; conditions: S. cerevisiae sgs1 mgt1 strain, at 50.0 µM, hits give high values
Outline: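 Read-out: growth inhibition vs vehicle controls. Cells: mutant yeast strain deficient in DNA damage repair.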

[4] = NCI Yeast Anticancer Drug Screen. Data for the cln2 rad14 strain (AID 165);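 note: 0% = growth equal to vehicle treated cultures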; conditions: S. cerevisiae cln2 rad14 strain, at 50.0 µM, hits give high values
Outline: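 cln2 rad14 yeast strain; compound exposure; growth inhibition read vs vehicle controls.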

[5] = NCI Yeast Anticancer Drug Screen. Data for the bub3 strain (AID 167); conditions: S. cerevisiae bub3 mutant strain, at 50.0 µM, hits give high values
Outline: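 Growth of a checkpoint-deficient yeast mutant is measured after compound exposure. Values represent inhibition relative to vehicle.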

[6] = NCI Yeast Anticancer Drug Screen. Data for the mlh1 rad18 strain (AID 175); conditions: S. cerevisiae mlh1 rad18 strain growth inhibition; at 50.0 µM; hits give high values
Outline: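 Yeast w/ defined DNA-repair lesions; compound exposure; growth vs vehicle controls → % inhibition.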

Measured: growth inhibition

Nc1cccc(C(F)(F)F)c1N
inactive: [1] -13.6% | [2] -15.4% | [3] -6.7% | [4] -24.4% | [5] -13.6% | [6] 8.3%

CC(=O)C(Cc1ccccc1)(Cc1ccccc1)C(C)=O
inactive: [1] 3.3% | [2] -0.95% | [3] -8.3% | [4] 7.45% | [5] 1.35% | [6] 2%

O=C1c2c(nc3ccccc3c2-c2ccccc2)CN1Nc1ccccc1
inactive: [1] -12% | [2] -24.9% | [3] -9.45% | [4] 5.65% | [5] -37.7% | [6] -19.4%

CN(C)C(=O)C(c1ccccc1)P(=O)(c1ccccc1)c1ccccc1 (stereo unspecified)
inactive: [1] -7.9% | [2] -12.1% | [3] -0.9% | [4] -26.6% | [5] -21.2% | [6] -5.25%

O=C(O)c1cccc(F)n1
inactive: [1] -0.45% | [2] 2.05% | [3] -1.8% | [4] 3.1% | [5] -0.65% | [6] -1.85%

CC1CN(C(c2ccccc2)c2ccccc2)CCN1CCO (stereo unspecified)
inactive: [1] -3.75% | [2] 20.6% | [3] 12.3% | [4] -65.2% | [5] 4.85% | [6] 25.4%

[N-]=[N+]=Nc1ccc2[nH]c3ccccc3c(=O)c2c1
inactive: [1] 17.9% | [2] -1.05% | [3] 16.9% | [4] -23.4% | [5] -16.9% | [6] 36.7%

COC(=O)CSc1[nH]c2nc(C)nc(Nc3ccccc3)c2c1C#N
inactive: [1] -13.8% | [2] -19.2% | [3] -9.85% | [4] -6.75% | [5] -27.8% | [6] 16.1%

CCCc1cc2c3c(c(=O)oc2cc1O)CCCC3
active: [1] 94.8% | [2] 75.6% | [3] 92.5% | [4] 89% | [5] 92.7% | [6] 96.4%

CC1(CCl)C(=O)C=Cc2ccccc21 (stereo unspecified)
inactive: [1] 6.45% | [2] 0.7% | [3] -5.1% | [4] -6.8% | [5] 5.3% | [6] -3.45%

N#CC1CCN(Cc2ccccc2)C(C#N)C1 (stereo unspecified)
inactive: [1] -9.05% | [2] -2.65% | [3] -16.8% | [4] -4.8% | [5] -14.2% | [6] 3.25%

CCCCCC/C=C\CCCCCCCCCC1=CC(=O)C=C(OC)C1=O
inactive: [1] -1.35% | [2] -10.2% | [3] -19% | [4] -83.8% | [5] -31.4% | [6] -11.7%

COC1C2CCC1C(N=O)C2Br (stereo unspecified)
inactive: [1] -23.2% | [2] 3.75% | [3] -3.1% | [4] -44.9% | [5] 0.65% | [6] -14.7%

Cc1ccc2c(c1)SN(CN1C(=O)c3ccccc3C1=O)N2
inactive: [1] -37.1% | [2] -43.6% | [3] -7.15% | [4] -19% | [5] -38.7% | [6] -28.9%

[Cl][Mn][Cl]
inactive: [1] 10.2% | [2] 6.4% | [3] 17.4% | [4] -7.15% | [5] -4.75% | [6] -0.15%

c1cc2c3c(cccc3c1)N1C(=N2)Sc2nc3ccccc3nc21
inactive: [1] 3.15% | [2] 13.5% | [3] -9.8% | [4] -5.2% | [5] 13.6% | [6] -3%

CN(C)C(=O)C1C2C=CC(CCC2)C1C(=O)N(C)C (stereo unspecified)
inactive: [1] 13.1% | [2] 15.6% | [3] 15.8% | [4] 13.7% | [5] 15.7% | [6] 14.1%

O=C(CC(=O)N1N=C(n2ccc3ccccc32)CC1c1ccccc1)Nc1cccc(Cl)c1 (stereo unspecified)
inactive: [1] -35.5% | [2] -15.3% | [3] -11.8% | [4] 12.1% | [5] -3.5% | [6] -5.85%

c1ccc(-c2cn3c(nc4ccccc43)c(-c3ccccc3)n2)cc1
inactive: [1] -44.6% | [2] -7.15% | [3] -29.1% | [4] -1.15% | [5] -4.3% | [6] -41.9%

CC(=O)O[C@H]1CC(C)(C)C(=C=C/C(C)=C/C=C/C=C/C=C(C)/C=C2C=C(/C=C/[C@@]34O[C@]3(C)C[C@@H](O)CC4(C)C)C(=O)O/2)[C@](C)(O)C1
inactive: [1] 9.55% | [2] 32.5% | [3] 0.9% | [4] 6.2% | [5] 3.6% | [6] 3.95%

CC(O)(C#Cc1ccccc1)c1nc2ccccc2s1 (stereo unspecified)
inactive: [1] 1.2% | [2] -5% | [3] -4.95% | [4] -7.65% | [5] 17.2% | [6] 4.35%

NNC(=O)Cc1c[nH]c2ccccc12
inactive: [1] 7.1% | [2] 9.4% | [3] 5.85% | [4] -7.55% | [5] 6% | [6] 2.25%

COC(=O)/C(=N\NC(C)(C)C)C(C(=O)C(=O)Nc1cc(C)ccc1C)c1nc2ccccc2[nH]c1=O (stereo unspecified)
inactive: [1] -18.8% | [2] -6.9% | [3] -1.5% | [4] 18.8% | [5] -7.95% | [6] -17.8%

CS(=O)(=O)OCC1COCC1COS(C)(=O)=O (stereo unspecified)
inactive: [1] 26.8% | [2] -6.3% | [3] 8.75% | [4] -11.8% | [5] -14.1% | [6] 16.6%

O=Cc1ccc2ccocc1-2
inactive: [1] 9.15% | [2] 14.8% | [3] -27.6% | [4] -11.8% | [5] -20.7% | [6] -41.2%

COC(=O)CC1(C(=O)OC)Oc2ccc(Br)cc2C(=O)N1c1ccc(Br)cc1Cl (stereo unspecified)
inactive: [1] 26.9% | [2] -16.4% | [3] 24.6% | [4] 15.2% | [5] 19.4% | [6] 27.7%

C=CC1(c2ccc(Cl)c(Cl)c2)OCCO1
inactive: [1] -11.3% | [2] 15.8% | [3] 15% | [4] -6.5% | [5] 9.55% | [6] 25.4%

CN(C)CC1CCCCCCC1=O (stereo unspecified)
inactive: [1] -6.45% | [2] 12.7% | [3] -8.55% | [4] -8.1% | [5] -8.85% | [6] 12.8%

COc1ccc2c(c1)C=C(C(C)(C)C)NS2(=O)=O
inactive: [1] 23.6% | [2] -22.6% | [3] 2% | [4] -12.7% | [5] 59% | [6] 63.4%

O=C1c2c(ccc3c2CCC3)CC12Cc1cc3c(cc1C2)CCC3
inactive: [1] -33.8% | [2] -32.5% | [3] -22.9% | [4] 10.9% | [5] -0.5% | [6] -15.2%

CN(C)c1nc(=Nc2ccc3c(c2)OCO3)ss1
inactive: [1] 30.5% | [2] 24.4% | [3] 54% | [4] 34.1% | [5] 16.9% | [6] 50.2%

Cc1ccc(C(=O)O)c(C(=O)O)c1
inactive: [1] -11.2% | [2] -18.9% | [3] -18.4% | [4] -4.25% | [5] -17.1% | [6] 1.75%

CCN(CC)CCNC(=O)Cc1cc(O)c2c(c1O)C(=O)c1ccccc1C2=O
inactive: [2] 5% | [4] 40.9% | [5] 6.1% | [6] 51.5%
active: [1] 73% | [3] 76.8%

Cc1c[n+]([O-])n(-c2ccccc2)n1
inactive: [1] 4.65% | [2] -4.9% | [3] 0.7% | [4] -38.7% | [5] 11.6% | [6] -4.8%

FC12CCC(c3ccccc3)(CC1)CC2
inactive: [1] 11.8% | [2] -8.55% | [3] -4% | [4] -30.1% | [5] -3.5% | [6] -7.4%

CC(O)(c1ccccc1)C1CC1c1ccccc1 (stereo unspecified)
inactive: [1] 29.9% | [2] -3.5% | [3] 20.8% | [4] -17.2% | [5] -12.5% | [6] 6.3%

c1ccc(-c2[nH]nc3nc4c(nc23)CCCC4)cc1
inactive: [1] 7.4% | [2] -5.3% | [3] -5.1% | [4] -32.9% | [5] -33% | [6] 6.6%

Cc1cccc(N/N=C2\CCSc3ccccc32)c1
inactive: [1] 17.9% | [2] 8.45% | [3] 3.35% | [4] 5.95% | [5] 3.75% | [6] 4%

CCOP(=O)(OCC)/C(C#N)=C/c1ccc(N(C)C)cc1
inactive: [1] 16.3% | [2] -9.2% | [3] 12.4% | [4] 9.8% | [5] -13.9% | [6] 5.8%

ON(C=Nc1ccccc1)c1ccccc1
inactive: [1] 17% | [2] 19.1% | [3] 6.35% | [4] -11.5% | [5] -3.25% | [6] 7.05%

CCCCCCCC/C=C\CCCCCCCC(N)=O
inactive: [1] -20.9% | [2] -34.6% | [3] -11.5% | [4] -53% | [5] -21.1% | [6] -50%

From PubChem BioAssay (NCI)
